Measured values taken from PubChem BioAssay.

Experiment: viability profiling in RPMI8226 myeloma cells – cell-based, resazurin fluorescence, basal, 24 h, PK04 Diversity Set, profiling panel (AID 1180);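 further: RPMI8826 multiple myeloma cell line at 5000 cells per well; test concentration not given here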
Conditions: higher = more signal

| Compound | z-score |
| --- | --- |
| COc1cc2c(cc1OC)CN(C(=O)[C@H]1[C@@H]3C(=O)O[C@@H](c4ccccc4)[C@@H](c4ccccc4)N3[C@@H](c3ccc(O)cc3)[C@]13C(=O)Nc1ccccc13)CC2 | 0.0788 |
| C=CCNC(=O)[C@@H]1[C@H]2C(=O)O[C@H](c3ccccc3)[C@H](c3ccccc3)N2[C@H](c2ccc(OCCO)cc2)[C@@]12C(=O)Nc1ccc(C#CCC(C(=O)OC)C(=O)OC)cc12 | -5.98 |
| COCCOC(=O)N1C(=O)[C@@]2(c3cc(C#CC4(O)CCCCCC4)ccc31)[C@H](c1ccc(OCCO)cc1)N1[C@H](c3ccccc3)[C@H](c3ccccc3)OC(=O)[C@H]1[C@@H]2C(=O)N1CCN(c2ncccn2)CC1 | -0.305 |
| CC1(C)[C@@H]2CC(C(O)C3C=CC4C(=O)N(c5ccccc5)C(=O)C4N3Nc3ccc([N+](=O)[O-])cc3)=C[C@H]1C2 (some centres undefined) | 0.0954 |
| NC(=O)NCC#Cc1ccc2c(c1)[C@]1(C(=O)N2)[C@H](C(N)=O)[C@H]2C(=O)O[C@H](c3ccccc3)[C@H](c3ccccc3)N2[C@@H]1c1ccc(O)cc1 | -0.0275 |
| O=C(c1ccccc1)N1Cc2ccccc2C[C@@]2(COC(c3ccc(OCCCO)cc3)=N2)C1=O | 0.263 |
| C=CC[C@]1(C(=O)NCc2ccccc2)N=C(c2ccc(OCCCO)cc2)O[C@H]1c1ccccc1N=[N+]=[N-] | -1.31 |
| CC1CC/C=C\[C@H]2OC34C=CCN(C(C)(C)C)C(=O)[C@H]3N(C(C)CO)C(=O)[C@@H]4C2C(=O)O1 (some centres undefined) | -0.0501 |
| CCOC(=O)C[C@H]1[C@H](OC(=O)c2ccc(C(=O)c3ccccc3)cc2)[C@@H](NC(=O)c2ccccc2)c2cc(OCCCO)ccc2N1C(=O)Cc1ccc(OC)cc1 | 0.702 |
